Reference: PubChem BioAssay
Active and inactive are the calls of the source.

Key:
Lefty1 = Lefty1 binders on small-molecule microarrays, primary screen, biochemical, small-molecule microarray, 635/667 nm fluorescence (AID 1139); conditions: small-molecule microarray binding, fluorescence 635/667; higher = more signal
[1] = system: wheat germ agglutinin (Triticum aestivum), Alexa647-labelled; assay: wheat germ agglutinin binders on compound microarrays, profiling panel, artefact control for SMM control-protein annotation, biochemical, small-molecule microarray, 635/667 nm fluorescence (AID 1140); conditions: WGA-A647 binding, 635 nm fluorescence, higher = more signal;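 also: score merges 667 nm feature emission with signal to noise over triplicate slides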
[2] = target: Luciferin 4-monooxygenase (Photinus pyralis) (UniProt P08659); assay: firefly luciferase enzyme inhibitors, primary screen, biochemical, luminescence, purified enzyme, 2006 set (AID 1141); conditions: SteadyGlo luminescence, 30 min, higher = more signal, called active from +8 up or from −8 down;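 also: cell-free assay with purified firefly luciferase at 100 ng per well in PBS; test concentration not given here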
Luciferin 4-monooxygenase (Photinus pyralis), sequence (P08659 whole entry, looked up): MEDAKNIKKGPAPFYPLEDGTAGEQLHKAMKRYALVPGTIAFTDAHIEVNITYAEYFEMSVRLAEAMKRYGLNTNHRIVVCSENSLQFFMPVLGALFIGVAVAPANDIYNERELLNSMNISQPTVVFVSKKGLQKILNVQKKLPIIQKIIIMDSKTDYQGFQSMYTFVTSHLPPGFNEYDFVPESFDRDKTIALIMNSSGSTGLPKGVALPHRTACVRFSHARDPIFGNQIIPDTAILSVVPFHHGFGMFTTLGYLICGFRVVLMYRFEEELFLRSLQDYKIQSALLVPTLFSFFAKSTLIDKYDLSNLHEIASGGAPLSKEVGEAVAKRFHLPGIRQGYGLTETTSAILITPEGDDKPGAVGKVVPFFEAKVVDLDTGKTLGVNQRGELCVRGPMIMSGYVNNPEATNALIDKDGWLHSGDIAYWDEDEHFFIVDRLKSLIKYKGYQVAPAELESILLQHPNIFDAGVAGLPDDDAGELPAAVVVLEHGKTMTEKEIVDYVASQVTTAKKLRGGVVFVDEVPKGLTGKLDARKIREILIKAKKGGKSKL

[3] = system: Wnt5a (protein binding on small-molecule microarray); assay: Wnt5a binders on small-molecule microarray, primary screen, biophysical, 635/667 nm fluorescence (AID 1142); conditions: 635 nm fluorescence, higher = more signal;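 also: fluorescence read at 667 nm with signal to noise per printed feature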
[4] = cell viability in Huh7 cells, primary screen, cytotoxicity control for HCV replication inhibitor project, CellTiter-Glo luminescence, basal, 48 h (AID 1143); conditions: Huh7 HCV replicon, higher = more signal, called active from +8 up or from −8 down;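 also: Huh7 hepatoma cells carrying a hepatitis C replication reporter with no stimulus; test concentration not given here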
[5] = CREB reporter modulators without forskolin, primary screen, cell-based, PC12, CRE-LacZ reporter, unstimulated (AID 1145); conditions: no forskolin, luminescence, 4.5 h, higher = more signal, called active from +8 up or from −8 down
[6] = CREB reporter modulators under forskolin, primary screen, cell-based, PC12, CRE-LacZ reporter, forskolin-stimulated (AID 1146); conditions: luminescence, 4.5 h, higher = more signal, called active from +8 up or from −8 down;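 also: PC12 cells with 6xCRE LacZ reporter stimulated by forskolin 10 µM; beta-galactosidase reporter signal reflecting CREB driven transcription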
[7] = target: Streptavidin (Streptomyces avidinii) (UniProt P22629); assay: streptavidin binders on small-molecule microarray, primary screen, artefact control for SMM compound annotation, biophysical, 635/667 nm fluorescence (AID 1147); conditions: streptavidin binding, higher = more signal;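 also: signal reflects streptavidin binding to arrayed compounds as a control protein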
Streptavidin (Streptomyces avidinii), sequence (P22629 whole entry, looked up): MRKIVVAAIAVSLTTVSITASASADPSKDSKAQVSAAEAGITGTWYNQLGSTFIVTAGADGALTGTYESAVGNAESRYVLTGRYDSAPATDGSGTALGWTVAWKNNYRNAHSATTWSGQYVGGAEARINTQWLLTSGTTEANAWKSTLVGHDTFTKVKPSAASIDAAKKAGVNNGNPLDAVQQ

[8] = small-molecule binders of probe aInhba, primary screen, biochemical, small-molecule microarray, 635/667 nm fluorescence (AID 1148); conditions: higher = more signal;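 also: score merges 667nm spot fluorescence with signal-to-noise for antibody binding to printed compounds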
Torsin-1A (Homo sapiens) [9] = target: Torsin-1A (Homo sapiens) (UniProt O14656); assay: torsin A binders from cell lysate, primary screen, small-molecule microarray, wild-type, 635/667 nm (AID 1149); conditions: COS7 hTOR1A-WT lysate, 635 nm fluorescence, higher = more signal
Torsin-1A (Homo sapiens), sequence (O14656 whole entry, looked up): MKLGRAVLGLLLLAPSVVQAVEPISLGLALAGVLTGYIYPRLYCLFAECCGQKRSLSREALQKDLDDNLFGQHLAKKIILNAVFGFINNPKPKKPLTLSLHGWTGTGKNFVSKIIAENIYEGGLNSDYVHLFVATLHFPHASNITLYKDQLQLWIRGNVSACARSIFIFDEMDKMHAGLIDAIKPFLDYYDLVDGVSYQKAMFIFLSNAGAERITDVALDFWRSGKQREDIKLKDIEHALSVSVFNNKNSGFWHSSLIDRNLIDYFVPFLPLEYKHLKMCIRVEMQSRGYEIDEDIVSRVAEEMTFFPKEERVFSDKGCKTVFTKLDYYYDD

Torsin-1A (Homo sapiens) [10] = target: Torsin-1A (Homo sapiens) (UniProt O14656); assay: small-molecule binders of mutant TOR1A in lysate, primary screen, cell lysate, small-molecule microarray, COS7 lysate, 635/667 nm fluorescence (AID 1150); conditions: COS7 hTOR1A mutant lysate, 635 nm fluorescence, higher = more signal;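 also: score pools 667 nm emission and signal to noise measuring lysate protein binding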
[11] = system: Sonic hedgehog protein (Shh); assay: small-molecule binders of Shh protein, primary screen, biochemical, small-molecule microarray, 635/667 nm fluorescence (AID 1151); conditions: small-molecule microarray binding, 635 nm fluorescence; higher = more signal;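 also: Shh protein binding to compounds spotted on small-molecule microarray slides; score combines spot fluorescence intensity with signal-to-noise across triplicate slides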
[12] = E. coli DRC41 culture turbidity changes, primary screen, E. coli filamentation inducer project, strain DRC41, OD650, 48 h (AID 1152);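 also: E. coli MC1000 strain DRC41 lacking acrAB efflux pump and sulA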; conditions: E. coli DRC41 (acrAB sulA), higher = more signal, called active from +8 up or from −8 down
[13] = small-molecule binders of probe aLefty1, primary screen, biochemical, small-molecule microarray, 635/667 nm fluorescence (AID 1153); conditions: higher = more signal;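 also: score merges spot fluorescence with signal-to-noise ratio from the scanned slide images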
[14] = PSAC antagonists in infected red cells, primary screen, cell-based, P. falciparum Indochina, OD700, 1 h (AID 1154); conditions: P. falciparum Indochina infected RBC osmotic lysis, higher = more signal, called active from +8 up or from −8 down
[15] = PSAC antagonists in infected red cells, primary screen, cell-based, P. falciparum Indochina, OD700, 2 h (AID 1155);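 also: lysis reports solute entry through the parasite surface anion channel PSAC; channel blockers reduce lysis of infected cells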; conditions: P. falciparum Indochina infected erythrocytes, osmotic lysis OD700; higher = more signal, called active from +8 up or from −8 down
[16] = osmotic lysis modulators in infected erythrocytes, primary screen, PSAC antagonist project, cell-based, P. falciparum Indochina, OD700, 3 h (AID 1156); conditions: higher = more signal, called active from +8 up or from −8 down
[17] = PSAC antagonists in infected red cells, primary screen, cell-based, P. falciparum Indochina, OD700, 18 h (AID 1157); conditions: P. falciparum Indochina infected erythrocytes, osmotic lysis OD700, 18 h; higher = more signal, called active from +8 up or from −8 down
[18] = modulators of S6 phosphorylation in cells, primary screen, cell-based, A549, cytoblot, luminescence, serum-stimulated (AID 1158); conditions: A549 phospho-S6 cytoblot, 5 h, higher = more signal;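 also: serum-stimulated A549 lung adenocarcinoma cells; signal is phosphorylated S6 detected by cytoblot immunostaining with HRP secondary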
[19] = target: NADPH oxidase 2 (Homo sapiens) (UniProt P04839); assay: NOX2-dependent H2O2 signal modulators, primary screen, NOX inhibitor project, cell-based, HEK293-NOX2, PMA-stimulated, Amplex Red fluorescence (AID 1159); conditions: 45 min, higher = more signal, called active from +8 up or from −8 down; also: test concentration not given here
NADPH oxidase 2 (Homo sapiens), sequence (P04839 whole entry, looked up): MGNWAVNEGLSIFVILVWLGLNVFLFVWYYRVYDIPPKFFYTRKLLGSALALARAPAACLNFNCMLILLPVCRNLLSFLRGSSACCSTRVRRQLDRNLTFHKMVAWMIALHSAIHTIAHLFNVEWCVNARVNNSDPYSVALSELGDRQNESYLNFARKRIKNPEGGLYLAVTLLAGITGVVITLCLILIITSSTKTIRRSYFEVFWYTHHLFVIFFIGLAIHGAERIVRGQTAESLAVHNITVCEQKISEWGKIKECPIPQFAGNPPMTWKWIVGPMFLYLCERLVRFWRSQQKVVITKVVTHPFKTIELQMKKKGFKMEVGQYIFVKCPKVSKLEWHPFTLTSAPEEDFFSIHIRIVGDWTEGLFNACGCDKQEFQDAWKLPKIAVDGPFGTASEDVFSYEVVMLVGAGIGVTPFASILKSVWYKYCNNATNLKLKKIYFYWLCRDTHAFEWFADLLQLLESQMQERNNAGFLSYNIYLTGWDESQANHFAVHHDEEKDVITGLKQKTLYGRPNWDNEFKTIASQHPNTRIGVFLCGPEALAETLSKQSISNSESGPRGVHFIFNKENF

| Structure (SMILES) | composite z-score (Lefty1) | composite z-score [1] | z-score [2] | composite z-score [3] | z-score [4] | z-score [5] | z-score [6] | composite z-score [7] | composite z-score [8] | composite z-score (Torsin-1A (Homo sapiens) [9]) | composite z-score (Torsin-1A (Homo sapiens) [10]) | composite z-score [11] | z-score [12] | composite z-score [13] | z-score [14] | z-score [15] | z-score [16] | z-score [17] | z-score [18] | z-score [19] |
| --- | --- | --- | --- | --- | --- | --- | --- | --- | --- | --- | --- | --- | --- | --- | --- | --- | --- | --- | --- | --- |
| COC(=O)C1=CC(c2ccc(CO)cc2)=CC(C2CC2)N(C)C=C1C(=O)OC (stereo not given) | -0.615 | 1.28 | -1.8 (inactive) | 0.138 | -3.85 (inactive) | -0.195 (inactive) | -1.75 (inactive) | 0.226 | 0.203 | -0.017 | 1.04 | -0.154 | 2.75 (inactive) | 0.223 | 7.02 (inactive) | 0.548 (inactive) | -2.7 (inactive) | -0.382 (inactive) | 3.99 | -1.7 (inactive) |
| C=C1C=C(Br)C2(OCCCO2)[C@H]2OC12 (stereo not given in full) | 0.743 | -0.903 | -0.914 (inactive) | -0.093 | 0.15 (inactive) | 0.199 (inactive) | 0.676 (inactive) | 0.61 | -0.128 | 0.639 | 0.495 | 0.411 | 0.659 (inactive) | -0.147 | -0.14 (inactive) | 0.146 (inactive) | -0.334 (inactive) | -0.12 (inactive) | -0.281 | 0.868 (inactive) |
| CC(C)C(CO)N1C(=O)[C@@H]2C3C(=O)OCCC/C=C\[C@H]3OC23C=CCN(C(C)C)C(=O)[C@@H]13 (stereo not given in full) | -0.278 | -1.14 | -0.774 (inactive) | -0.0608 | 0.303 (inactive) | 0.333 (inactive) | -1.18 (inactive) | -0.643 | 0.0228 | 0.286 | 0.703 | 0.321 | 2.21 (inactive) | -0.142 | -0.0173 (inactive) | -0.96 (inactive) | -0.677 (inactive) | -1.36 (inactive) | 0.225 | 0.914 (inactive) |
| C/C=C/[C@@H](CCn1cc(CCO[Si](C(C)C)(C(C)C)C(C)C)nn1)[Si](C)(C)c1ccc(OC)cc1 | -1.16 | -2.08 | -2.45 (inactive) | -0.569 | -3.19 (inactive) | 3.29 (inactive) | -1.01 (inactive) | -1.27 | -0.39 | -0.72 | 0.741 | -0.526 | 0.415 (inactive) | -0.315 | 0.305 (inactive) | 0.0452 (inactive) | -0.606 (inactive) | -1.92 (inactive) | 2.96 | -0.937 (inactive) |
| CO[C@H]1O[C@H](CO)[C@@H](OC(=O)CCc2ccccc2)[C@@H]2OC(=O)[C@H](Cc3ccccc3)C/C=C/C[C@@H](Cc3ccccc3)C(=O)O[C@@H]12 | -0.71 | -1.32 | -1.21 (inactive) | -0.221 | -3.09 (inactive) | -0.552 (inactive) | -1.18 (inactive) | -0.804 | -0.179 | 0.0387 | 0.0489 | -0.214 | 2.35 (inactive) | -0.243 | 6.07 (inactive) | 0.389 (inactive) | -1.06 (inactive) | -1.83 (inactive) | 0.939 | 1.59 (inactive) |
| C=CCN1C(=O)[C@@]2(O[C@@H](CCn3cc(CCO)nn3)[C@H]([Si](C)(C)c3ccc(OC)cc3)[C@H]2C)c2cc(N3C(=O)c4cccc5cccc3c45)ccc21 | 0.537 | 1.1 | -1.96 (inactive) | 0.662 | -7.17 (inactive) | 37.8 (active) | -3.77 (inactive) | 0.854 | 0.0377 | 0.311 | 0.615 | 0.802 | 2.05 (inactive) | 0.0318 | 16.4 (active) | 3.97 (inactive) | -0.551 (inactive) | 1.5 (inactive) | 0.905 | 0.576 (inactive) |
| C=CCN1C(=O)[C@@]2(O[C@@H](CCO)[C@H]([Si](C)(C)c3ccc(OC)cc3)[C@H]2C)c2cc(N3C(=O)c4cccc5cccc3c45)ccc21 | -0.272 | 0.525 | -1.53 (inactive) | -0.1 | -7.95 (inactive) | 22.3 (active) | -4.22 (inactive) | 0.168 | 0.017 | 0.408 | 0.579 | 0.567 | 1.29 (inactive) | 0.0313 | 24.5 (active) | 9.43 (active) | 0.0469 (inactive) | 2.56 (inactive) | 0.0438 | -0.167 (inactive) |
| CC(C)C[C@@H]1NC(=O)[C@@]23C(=O)N[C@@H](Cc4ccccc4)C2[C@H](C)[C@@]2(C)O[C@H]2C3/C=C/C/C=C\CNC(=O)[C@H](Cc2ccccc2)NC1=O (stereo not given in full) | 0.321 | 0.994 | -0.755 (inactive) | -0.108 | -4.13 (inactive) | 4.56 (inactive) | -2.06 (inactive) | -0.198 | -0.082 | 0.305 | 0.384 | 0.46 | 1.76 (inactive) | -0.147 | 1.53 (inactive) | -0.0735 (inactive) | 0.966 (inactive) | 0.256 (inactive) | 0.497 | -0.188 (inactive) |
